Consider 15 molecules from article PMC8222333, “AsCas12a ultra nuclease facilitates the rapid generation of therapeutic cell medicines”.

Among the targets are dAsCas12a Ultra (Acidaminococcus sp., UniProt U2UMQ6 1-1307, M537R;F870L;D908A;E993A;D1235A); dAsCas12a E174R (Acidaminococcus sp., UniProt U2UMQ6 1-1307, E174R;D908A;E993A;D1235A); dAsCas12a S542R (Acidaminococcus sp., UniProt U2UMQ6 1-1307, S542R;D908A;E993A;D1235A); dAsCas12a K548R (Acidaminococcus sp., UniProt U2UMQ6 1-1307, K548R;D908A;E993A;D1235A); d-enCas12a (Acidaminococcus sp., UniProt U2UMQ6 1-1307, E174R;S542R;K548R;D908A;E993A;D1235A); d-enCas12a-Ultra (Acidaminococcus sp., UniProt U2UMQ6 1-1307, E174R;S542R;K548R;M537R;F870L;D908A;E993A;D1235A).

Holding throughout (assay): Spec-seq (native PAGE EMSA with sequencing of bound and unbound); 25 mM Tris-HCl pH 7.4, 150 mM KCl, 5 mM MgCl2, 10% glycerol, 1 mM DTT, 40 ng/uL salmon sperm DNA; 400 nM Cas12a, 480 nM crRNA, 50 nM library, 37 C 1 h; native PAGE at room temperature; high values mean tight binding
Details in all cases: protein: recombinant
In general terms: Mobility shift assays separate free from complexed probe on a gel.

B1: AGTA (dsDNA)
DNA 1: GCTATCTAGTGCTCAGTACGCACTGAGTAAGGAAACTTCTGGCAGGACCAGGTCATGAGATCGGAAGAGCACACGTCTGAACTCCAGTCA
DNA 2: TGACTGGAGTTCAGACGTGTGCTCTTCCGATCTCATGACCTGGTCCTGCCAGAAGTTTCCTTACTCAGTGCGTACTGAGCACTAGATAGC
RNA: AAUUUCUACUCUUGUAGAUAGGAAACUUCUGGCAGGACC
In the case of B1, the binding signal with dAsCas12a Ultra was -8.43 lnKA; with dAsCas12a E174R it was -8.14 lnKA; in the experiment with dAsCas12a S542R, -7.93 lnKA; in the experiment with dAsCas12a K548R, -8.98 lnKA; with d-enCas12a it was -2.11 lnKA; with d-enCas12a-Ultra, -0.526 lnKA.

B2: CCGG (dsDNA)
DNA 1: GCTATCTAGTGCTCAGTACGCACTGCCGGAGGAAACTTCTGGCAGGACCAGGTCATGAGATCGGAAGAGCACACGTCTGAACTCCAGTCA
DNA 2: TGACTGGAGTTCAGACGTGTGCTCTTCCGATCTCATGACCTGGTCCTGCCAGAAGTTTCCTCCGGCAGTGCGTACTGAGCACTAGATAGC
RNA: AAUUUCUACUCUUGUAGAUAGGAAACUUCUGGCAGGACC
Turning to B2, the binding signal is -8.87 lnKA with dAsCas12a Ultra, -8.41 lnKA with dAsCas12a S542R, -6.11 lnKA in the experiment with d-enCas12a and -3.44 lnKA with d-enCas12a-Ultra.

B3: AGTC (dsDNA)
DNA 1: GCTATCTAGTGCTCAGTACGCACTGAGTCAGGAAACTTCTGGCAGGACCAGGTCATGAGATCGGAAGAGCACACGTCTGAACTCCAGTCA
DNA 2: TGACTGGAGTTCAGACGTGTGCTCTTCCGATCTCATGACCTGGTCCTGCCAGAAGTTTCCTGACTCAGTGCGTACTGAGCACTAGATAGC
RNA: AAUUUCUACUCUUGUAGAUAGGAAACUUCUGGCAGGACC
As for B3, the binding signal is -8.75 lnKA with dAsCas12a Ultra; -8.31 lnKA in the experiment with dAsCas12a E174R; -8.14 lnKA in the experiment with dAsCas12a S542R; -7.9 lnKA with dAsCas12a K548R; -2.3 lnKA in the experiment with d-enCas12a; -0.544 lnKA in the experiment with d-enCas12a-Ultra.

B4: CCCC (dsDNA)
DNA 1: GCTATCTAGTGCTCAGTACGCACTGCCCCAGGAAACTTCTGGCAGGACCAGGTCATGAGATCGGAAGAGCACACGTCTGAACTCCAGTCA
DNA 2: TGACTGGAGTTCAGACGTGTGCTCTTCCGATCTCATGACCTGGTCCTGCCAGAAGTTTCCTGGGGCAGTGCGTACTGAGCACTAGATAGC
RNA: AAUUUCUACUCUUGUAGAUAGGAAACUUCUGGCAGGACC
Turning to B4, the binding signal was -8.74 lnKA with dAsCas12a Ultra; -8.52 lnKA with dAsCas12a E174R; -4.35 lnKA with dAsCas12a S542R; -1.8 lnKA with d-enCas12a; -0.387 lnKA in the experiment with d-enCas12a-Ultra.

B5: CGTA (dsDNA)
DNA 1: GCTATCTAGTGCTCAGTACGCACTGCGTAAGGAAACTTCTGGCAGGACCAGGTCATGAGATCGGAAGAGCACACGTCTGAACTCCAGTCA
DNA 2: TGACTGGAGTTCAGACGTGTGCTCTTCCGATCTCATGACCTGGTCCTGCCAGAAGTTTCCTTACGCAGTGCGTACTGAGCACTAGATAGC
RNA: AAUUUCUACUCUUGUAGAUAGGAAACUUCUGGCAGGACC
On to B5, for which the binding signal in the experiment with dAsCas12a Ultra is -8.71 lnKA; with dAsCas12a E174R, -8.37 lnKA; with dAsCas12a S542R, -8.4 lnKA; with d-enCas12a, -2.47 lnKA; with d-enCas12a-Ultra it was -0.629 lnKA.

B6: AGTG (dsDNA)
DNA 1: GCTATCTAGTGCTCAGTACGCACTGAGTGAGGAAACTTCTGGCAGGACCAGGTCATGAGATCGGAAGAGCACACGTCTGAACTCCAGTCA
DNA 2: TGACTGGAGTTCAGACGTGTGCTCTTCCGATCTCATGACCTGGTCCTGCCAGAAGTTTCCTCACTCAGTGCGTACTGAGCACTAGATAGC
RNA: AAUUUCUACUCUUGUAGAUAGGAAACUUCUGGCAGGACC
For the molecule B6, the binding signal with dAsCas12a Ultra was -8.77 lnKA; in the experiment with dAsCas12a E174R it was -8.75 lnKA; with dAsCas12a S542R, -8.41 lnKA; with d-enCas12a it was -3.79 lnKA; with d-enCas12a-Ultra it was -1.18 lnKA.

B7: ATAA (dsDNA)
DNA 1: GCTATCTAGTGCTCAGTACGCACTGATAAAGGAAACTTCTGGCAGGACCAGGTCATGAGATCGGAAGAGCACACGTCTGAACTCCAGTCA
DNA 2: TGACTGGAGTTCAGACGTGTGCTCTTCCGATCTCATGACCTGGTCCTGCCAGAAGTTTCCTTTATCAGTGCGTACTGAGCACTAGATAGC
RNA: AAUUUCUACUCUUGUAGAUAGGAAACUUCUGGCAGGACC
Regarding B7, the binding signal with dAsCas12a Ultra is -8.76 lnKA; with dAsCas12a E174R it was -8.75 lnKA; with dAsCas12a S542R, -8.17 lnKA; with d-enCas12a, -5.28 lnKA; with d-enCas12a-Ultra, -3.12 lnKA.

B8: CCTA (dsDNA)
DNA 1: GCTATCTAGTGCTCAGTACGCACTGCCTAAGGAAACTTCTGGCAGGACCAGGTCATGAGATCGGAAGAGCACACGTCTGAACTCCAGTCA
DNA 2: TGACTGGAGTTCAGACGTGTGCTCTTCCGATCTCATGACCTGGTCCTGCCAGAAGTTTCCTTAGGCAGTGCGTACTGAGCACTAGATAGC
RNA: AAUUUCUACUCUUGUAGAUAGGAAACUUCUGGCAGGACC
On to B8, for which the binding signal was -7.06 lnKA with dAsCas12a Ultra; -5.98 lnKA with dAsCas12a E174R; -7.77 lnKA with dAsCas12a S542R; -5.38 lnKA with d-enCas12a; -2.2 lnKA in the experiment with d-enCas12a-Ultra.

B9: CCTG (dsDNA)
DNA 1: GCTATCTAGTGCTCAGTACGCACTGCCTGAGGAAACTTCTGGCAGGACCAGGTCATGAGATCGGAAGAGCACACGTCTGAACTCCAGTCA
DNA 2: TGACTGGAGTTCAGACGTGTGCTCTTCCGATCTCATGACCTGGTCCTGCCAGAAGTTTCCTCAGGCAGTGCGTACTGAGCACTAGATAGC
RNA: AAUUUCUACUCUUGUAGAUAGGAAACUUCUGGCAGGACC
For B9, the binding signal is -7.53 lnKA with dAsCas12a Ultra; -7.6 lnKA with dAsCas12a E174R; -8.1 lnKA in the experiment with dAsCas12a S542R; -5.7 lnKA with d-enCas12a; -3.13 lnKA with d-enCas12a-Ultra.

B10: CCTC (dsDNA)
DNA 1: GCTATCTAGTGCTCAGTACGCACTGCCTCAGGAAACTTCTGGCAGGACCAGGTCATGAGATCGGAAGAGCACACGTCTGAACTCCAGTCA
DNA 2: TGACTGGAGTTCAGACGTGTGCTCTTCCGATCTCATGACCTGGTCCTGCCAGAAGTTTCCTGAGGCAGTGCGTACTGAGCACTAGATAGC
RNA: AAUUUCUACUCUUGUAGAUAGGAAACUUCUGGCAGGACC
Take B10: the binding signal with dAsCas12a Ultra was -6.9 lnKA; with dAsCas12a E174R, -6.59 lnKA; with dAsCas12a S542R, -7.68 lnKA; with d-enCas12a it was -5.18 lnKA; with d-enCas12a-Ultra, -2.06 lnKA.

B11: ATGA (dsDNA)
DNA 1: GCTATCTAGTGCTCAGTACGCACTGATGAAGGAAACTTCTGGCAGGACCAGGTCATGAGATCGGAAGAGCACACGTCTGAACTCCAGTCA
DNA 2: TGACTGGAGTTCAGACGTGTGCTCTTCCGATCTCATGACCTGGTCCTGCCAGAAGTTTCCTTCATCAGTGCGTACTGAGCACTAGATAGC
RNA: AAUUUCUACUCUUGUAGAUAGGAAACUUCUGGCAGGACC
For the molecule B11, the binding signal with dAsCas12a Ultra was -8.29 lnKA; with dAsCas12a E174R it was -8.88 lnKA; with dAsCas12a S542R, -7.95 lnKA; with d-enCas12a it was -5.35 lnKA; with d-enCas12a-Ultra it was -3.17 lnKA.

B12: CCTT (dsDNA)
DNA 1: GCTATCTAGTGCTCAGTACGCACTGCCTTAGGAAACTTCTGGCAGGACCAGGTCATGAGATCGGAAGAGCACACGTCTGAACTCCAGTCA
DNA 2: TGACTGGAGTTCAGACGTGTGCTCTTCCGATCTCATGACCTGGTCCTGCCAGAAGTTTCCTAAGGCAGTGCGTACTGAGCACTAGATAGC
RNA: AAUUUCUACUCUUGUAGAUAGGAAACUUCUGGCAGGACC
For the molecule B12, the binding signal was -8.97 lnKA in the experiment with dAsCas12a Ultra; -8.31 lnKA with dAsCas12a E174R; -8.32 lnKA in the experiment with dAsCas12a S542R; -5.69 lnKA with d-enCas12a; -3.27 lnKA with d-enCas12a-Ultra.

B13: AGTT (dsDNA)
DNA 1: GCTATCTAGTGCTCAGTACGCACTGAGTTAGGAAACTTCTGGCAGGACCAGGTCATGAGATCGGAAGAGCACACGTCTGAACTCCAGTCA
DNA 2: TGACTGGAGTTCAGACGTGTGCTCTTCCGATCTCATGACCTGGTCCTGCCAGAAGTTTCCTAACTCAGTGCGTACTGAGCACTAGATAGC
RNA: AAUUUCUACUCUUGUAGAUAGGAAACUUCUGGCAGGACC
As to B13, the binding signal with dAsCas12a Ultra was -8.9 lnKA; with dAsCas12a E174R it was -8.38 lnKA; with dAsCas12a S542R, -8.18 lnKA; with d-enCas12a, -4.88 lnKA; with d-enCas12a-Ultra, -1.91 lnKA.

B14: ATGT (dsDNA)
DNA 1: GCTATCTAGTGCTCAGTACGCACTGATGTAGGAAACTTCTGGCAGGACCAGGTCATGAGATCGGAAGAGCACACGTCTGAACTCCAGTCA
DNA 2: TGACTGGAGTTCAGACGTGTGCTCTTCCGATCTCATGACCTGGTCCTGCCAGAAGTTTCCTACATCAGTGCGTACTGAGCACTAGATAGC
RNA: AAUUUCUACUCUUGUAGAUAGGAAACUUCUGGCAGGACC
B14: the binding signal is -8.98 lnKA with dAsCas12a Ultra, -8.67 lnKA with dAsCas12a S542R, -5.72 lnKA with d-enCas12a and -3.21 lnKA with d-enCas12a-Ultra.

B15: CGGG (dsDNA)
DNA 1: GCTATCTAGTGCTCAGTACGCACTGCGGGAGGAAACTTCTGGCAGGACCAGGTCATGAGATCGGAAGAGCACACGTCTGAACTCCAGTCA
DNA 2: TGACTGGAGTTCAGACGTGTGCTCTTCCGATCTCATGACCTGGTCCTGCCAGAAGTTTCCTCCCGCAGTGCGTACTGAGCACTAGATAGC
RNA: AAUUUCUACUCUUGUAGAUAGGAAACUUCUGGCAGGACC
On to B15, for which the results for the binding signal with dAsCas12a Ultra, with d-enCas12a and with d-enCas12a-Ultra were -8.98 lnKA, -6.24 lnKA and -3.42 lnKA, respectively.
